Measurements: PubChem BioAssay
Active and inactive are the calls of the source.

What was measured:
[1] = system: Human papillomavirus type 1a protein E7 (residues 44-93); assay: HPV1a E7 fragment binders on microarrays, primary screen, biochemical, small-molecule microarray, residues 44-93, 635 nm fluorescence (AID 1108); conditions: small-molecule microarray binding, fluorescence 635 nm; higher = more signal;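 note: E7 fragment applied at 1 µg/mL in TBST for 1 h at 4 C; score combines spot fluorescence with its signal to noise ratio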
[2] = modulators of HCV replicon luciferase signal, primary screen, HCV replication inhibitor project, Huh7 cells, luciferase reporter (AID 1109); conditions: 48 h, higher = more signal;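 note: huh7 hepatoma cells harbouring a luciferase neomycin HCV replicon reporter; luciferase luminescence as measure of HCV replicon replication; test concentration not given here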
[3] = biological target: Left-right determination factor 2 (Homo sapiens) (UniProt O00292); assay: LEFTY2 binders on small-molecule microarrays, primary screen, biochemical, small-molecule microarray, 635 nm fluorescence scan (AID 1110); conditions: LEFTY2 binding, higher = more signal
Left-right determination factor 2 (Homo sapiens), sequence (O00292 whole entry, looked up): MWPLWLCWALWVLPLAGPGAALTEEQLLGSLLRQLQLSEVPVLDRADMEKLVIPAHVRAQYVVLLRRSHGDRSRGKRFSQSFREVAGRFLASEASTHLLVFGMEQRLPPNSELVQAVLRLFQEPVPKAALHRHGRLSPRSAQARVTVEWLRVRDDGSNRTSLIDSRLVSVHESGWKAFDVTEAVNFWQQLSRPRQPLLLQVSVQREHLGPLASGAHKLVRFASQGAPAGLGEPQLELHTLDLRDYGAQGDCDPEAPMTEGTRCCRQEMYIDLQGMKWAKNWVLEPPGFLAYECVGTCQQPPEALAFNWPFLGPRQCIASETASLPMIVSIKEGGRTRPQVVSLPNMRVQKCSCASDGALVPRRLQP

[4] = biological target: Calmodulin-1 (Homo sapiens) (UniProt P0DP23); assay: CALM1 binders on microarrays, EGTA buffer, profiling panel, biochemical, small-molecule microarray, Cy5-labelled CALM1 (AID 1111); conditions: Cy5-CALM1 binding fluorescence, higher = more signal;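 note: labelled calmodulin applied in Tris saline Tween buffer holding calcium plus EGTA and DTT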
[5] = biological target: Calmodulin-1 (Homo sapiens) (UniProt P0DP23); assay: calcium-bound CALM1 binders on microarrays, profiling panel, artefact control for SMM control-protein annotation, biochemical, small-molecule microarray, Cy5-labelled CALM1, plus calcium (AID 1112); conditions: Cy5-CALM1 binding fluorescence, higher = more signal;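 note: score merges spot fluorescence with signal to noise from triplicate slides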
[6] = small-molecule microarray binders of probe aWnt5a, primary screen, biochemical, biotinylated probe, 635/667 nm fluorescence (AID 1113); conditions: higher = more signal;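 note: score merges 667 nm fluorescence intensity with signal-to-noise per printed feature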
[7] = small-molecule microarray binders of probe aShh, primary screen, biochemical, biotinylated probe, 635/667 nm fluorescence (AID 1114); conditions: higher = more signal;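 note: probe is biotin-labelled aShh protein from a stem cell growth factor screen; measures binding of labelled protein to compounds printed on the slide; score merges feature fluorescence at 667 nm with signal-to-noise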
[8] = small-molecule microarray binders of probe aNog, primary screen, biochemical, biotinylated probe, 635/667 nm fluorescence (AID 1115); conditions: higher = more signal;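 note: probe is biotinylated aNog protein used at 0.15 µg/mL for 1 h at 4 C; z-score combines 667 nm fluorescence of each spot with its signal to noise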
[9] = biological target: Torsin-1A-interacting protein 1 (Homo sapiens) (UniProt Q5JTV8); assay: LAP1 binders from COS7 cell lysate, primary screen, small-molecule microarray, 635/667 nm fluorescence (AID 1116); conditions: COS7-hLAP1 lysate binding, 635 nm fluorescence, higher = more signal
Torsin-1A-interacting protein 1 (Homo sapiens), sequence (Q5JTV8 whole entry, looked up): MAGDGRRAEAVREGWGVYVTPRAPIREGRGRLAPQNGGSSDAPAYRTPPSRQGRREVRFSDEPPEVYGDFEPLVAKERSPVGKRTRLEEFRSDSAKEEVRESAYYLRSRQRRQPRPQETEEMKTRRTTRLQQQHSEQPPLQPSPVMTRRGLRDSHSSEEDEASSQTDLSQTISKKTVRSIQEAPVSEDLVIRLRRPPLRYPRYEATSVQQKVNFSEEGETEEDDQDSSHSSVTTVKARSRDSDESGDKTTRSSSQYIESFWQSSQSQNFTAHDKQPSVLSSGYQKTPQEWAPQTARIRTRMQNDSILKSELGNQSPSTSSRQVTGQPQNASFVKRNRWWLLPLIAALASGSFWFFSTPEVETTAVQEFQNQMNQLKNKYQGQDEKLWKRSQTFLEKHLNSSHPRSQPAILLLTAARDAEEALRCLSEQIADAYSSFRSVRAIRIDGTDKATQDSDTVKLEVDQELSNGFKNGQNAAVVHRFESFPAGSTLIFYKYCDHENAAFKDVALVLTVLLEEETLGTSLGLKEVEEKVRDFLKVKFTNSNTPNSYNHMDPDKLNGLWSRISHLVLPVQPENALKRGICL

[10] = biological target: Alpha-bungarotoxin (Bungarus multicinctus) (UniProt P60615); assay: alpha-bungarotoxin binders on microarray, profiling panel, artefact control for SMM control protein annotation, biochemical, small-molecule microarray, Alexa647 label, 635/667 nm fluorescence (AID 1117); conditions: alpha-BTX-A647 binding fluorescence, higher = more signal
Alpha-bungarotoxin (Bungarus multicinctus), sequence (P60615 whole entry, looked up): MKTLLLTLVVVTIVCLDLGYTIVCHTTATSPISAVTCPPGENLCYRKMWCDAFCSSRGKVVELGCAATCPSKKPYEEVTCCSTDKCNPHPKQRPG

[11] = biological target: Albumin (Bos taurus) (UniProt P02769); assay: bovine serum albumin binders on microarray, profiling panel, artefact control for SMM control protein annotation, biochemical, small-molecule microarray, Alexa647 label, 635/667 nm fluorescence (AID 1118); conditions: BSA-A647 binding, fluorescence 635 nm, higher = more signal;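 note: score merges 667 nm emission intensity and signal-to-noise per printed compound spot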
Albumin (Bos taurus), sequence (P02769 whole entry, looked up): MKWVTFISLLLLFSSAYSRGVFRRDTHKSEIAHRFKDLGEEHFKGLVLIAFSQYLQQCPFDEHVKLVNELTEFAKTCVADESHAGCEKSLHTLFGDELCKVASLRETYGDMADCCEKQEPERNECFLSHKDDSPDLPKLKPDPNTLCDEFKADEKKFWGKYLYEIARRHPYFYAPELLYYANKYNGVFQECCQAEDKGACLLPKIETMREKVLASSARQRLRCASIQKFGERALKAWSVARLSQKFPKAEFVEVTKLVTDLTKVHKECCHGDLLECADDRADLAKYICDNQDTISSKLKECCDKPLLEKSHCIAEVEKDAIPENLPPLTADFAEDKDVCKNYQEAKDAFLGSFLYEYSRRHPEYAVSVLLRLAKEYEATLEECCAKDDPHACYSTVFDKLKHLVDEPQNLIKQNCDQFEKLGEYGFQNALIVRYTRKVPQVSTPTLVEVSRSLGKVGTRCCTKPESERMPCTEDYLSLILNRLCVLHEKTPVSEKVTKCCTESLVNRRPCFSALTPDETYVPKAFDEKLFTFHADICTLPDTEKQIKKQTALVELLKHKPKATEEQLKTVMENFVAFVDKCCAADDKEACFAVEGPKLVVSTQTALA

[12] = small-molecule microarray binders of probe aXIP, primary screen, biochemical, NeuroSMM set, 635/667 nm fluorescence (AID 1119); conditions: higher = more signal, called active from +8 up or from −8 down;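 note: probe is the protein aXip251-270 applied at 1 µg/mL to compound-printed slides; binding of probe to printed compounds measured as 667 nm fluorescence plus signal to noise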
[13] = small-molecule binders of probe aNOTCH3, primary screen, biochemical, small-molecule microarray, 635/667 nm fluorescence (AID 1120); conditions: higher = more signal;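 note: probe is a biotin-tagged antibody raised against NOTCH3 rather than NOTCH3 protein; score merges spot fluorescence near 667 nm with spot signal to noise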
[14] = small-molecule binders of probe aNOTCH2, primary screen, biochemical, small-molecule microarray, 635/667 nm fluorescence (AID 1121); conditions: higher = more signal;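 note: score merges feature fluorescence read at 667 nm with its signal to noise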
[15] = biological target: Carbonic anhydrase 2 (Homo sapiens) (UniProt P00918); assay: CAII small-molecule binders, profiling panel, biochemical, small-molecule microarray, Alexa647-labelled CAII (AID 1122); conditions: CAII-A647 binding fluorescence, higher = more signal
[16] = COS7 lysate on small-molecule microarray, probe aHis, 635 nm (AID 1123); conditions: COS7 cell lysate, fluorescence, higher = more signal;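 note: z-score combines 667nm fluorescence intensity with signal-to-noise per printed compound spot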
[17] = compound binding in COS7 lysate, probe aLAP1, primary screen, cell lysate, small-molecule microarray (AID 1124); conditions: probe aLAP1, fluorescence, higher = more signal;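 note: lysate comes from COS7 cells expressing LAP1 and is applied at 0.3 µg/mL; score merges spot fluorescence near 667 nm with signal-to-noise over triplicate slides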
[18] = system: Sam68 (KHDRBS1); assay: Sam68 small-molecule binders, primary screen, biochemical, small-molecule microarray, 635 nm fluorescence (AID 1125); conditions: small-molecule microarray binding, higher = more signal;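 note: score merges 667 nm channel intensity with signal to noise over triplicate slides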
[19] = system: Chordin-like protein 2 (CHRDL2); assay: CHRDL2 small-molecule binders, primary screen, biochemical, small-molecule microarray, 635 nm fluorescence (AID 1126); conditions: small-molecule microarray binding, fluorescence 635 nm; higher = more signal;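 note: printed compound slides probed with Chrdl2 protein at 4 µg/mL for 1 h at 4 C; score merges 667 nm emission intensity with signal to noise over three replicate slides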
[20] = biological target: Concanavalin-A (Canavalia ensiformis) (UniProt P02866); assay: ConA small-molecule binders, primary screen, artefact control for SMM control protein annotation, biochemical, small-molecule microarray, Alexa647 label, 635 nm (AID 1127); conditions: ConA-A647 binding fluorescence, higher = more signal;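 note: z combines 667 nm emission intensity with signal-to-noise across three replicate slides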
Concanavalin-A (Canavalia ensiformis), sequence (P02866 whole entry, looked up): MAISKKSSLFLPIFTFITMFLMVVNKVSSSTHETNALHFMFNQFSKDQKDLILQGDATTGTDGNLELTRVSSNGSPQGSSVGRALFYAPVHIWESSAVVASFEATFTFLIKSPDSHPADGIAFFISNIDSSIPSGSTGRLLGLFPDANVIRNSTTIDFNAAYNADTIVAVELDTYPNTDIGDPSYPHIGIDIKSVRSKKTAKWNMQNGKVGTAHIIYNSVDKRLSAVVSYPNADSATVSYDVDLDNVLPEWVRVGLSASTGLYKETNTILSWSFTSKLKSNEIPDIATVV

`COCCOC(=O)N1C(=O)[C@@]2(c3cc(C#CC4=CCCCC4)ccc31)[C@H](c1ccc(OCCO)cc1)N1[C@H](c3ccccc3)[C@H](c3ccccc3)OC(=O)[C@H]1[C@@H]2C(=O)Nc1nc2ccccc2s1` showed a composite z-score [1] of 1.23, a z-score [2] of -1.87 and a composite z-score [3] of 0.172. It also gave a composite z-score [4] of 1.57, a composite z-score [5] of -0.386 and a composite z-score [6] of -0.001. For the same compound, the composite z-score [7] was 0.275, the composite z-score [8] was -0.45 and the composite z-score [9] was 0.993. The composite z-score [10] was 0.656, the composite z-score [11] was 0.539 and the composite Z-score [12] was 0.657 (inactive). The composite z-score [13] was 0.151, the composite z-score [14] was -0.0483 and the composite z-score [15] was 0.154. It also gave a composite z-score [16] of 0.999, a composite z-score [17] of 0.664 and a composite z-score [18] of 1.31. The composite z-score [19] was 1.29 and the composite z-score [20] was 1.09.

`COC(=O)[C@@]1(Cc2ccc(F)cc2)[C@H]2c3cc(C(=O)N(C)C)n(CCc4c[nH]c5ccc(OC)cc45)c3C[C@H]2CN1C(=O)c1ccccc1` showed a composite z-score [1] of 1.47, a z-score [2] of -1.94 and a composite z-score [3] of -0.995. It also gave a composite z-score [4] of 1.72, a composite z-score [5] of 1.16 and a composite z-score [6] of 0.27. It also gave a composite z-score [7] of 0.764, a composite z-score [8] of 1.7 and a composite z-score [9] of 2.15. The composite z-score [10] was 1.04, the composite z-score [11] was 0.655 and the composite Z-score [12] was 0.0904 (inactive). For the same compound, the composite z-score [13] was 0.351, the composite z-score [14] was 0.317 and the composite z-score [15] was 0.617. For the same compound, the composite z-score [16] was 2.74, the composite z-score [17] was 0.606 and the composite z-score [18] was 1.1. For the same compound, the composite z-score [19] was -0.705 and the composite z-score [20] was -0.203.

With `O=C1[C@H]2C=C(Br)[C@H](C[C@@H]2OCCOCCO)[C@@]12CO2` the composite z-score [1] was 0.0617, the z-score [2] was -1.85 and the composite z-score [3] was 0.348. It also gave a composite z-score [4] of -0.2, a composite z-score [5] of -0.341 and a composite z-score [6] of -0.0944. For the same compound, the composite z-score [7] was -0.0769, the composite z-score [8] was -0.303 and the composite z-score [9] was 0.0452. The composite z-score [10] was 0.554, the composite z-score [11] was -0.335 and the composite Z-score [12] was -0.0482 (inactive). It also gave a composite z-score [13] of -0.105, a composite z-score [14] of -0.0418 and a composite z-score [15] of -0.122. The composite z-score [16] was -0.146, the composite z-score [17] was 0.669 and the composite z-score [18] was 0.421. It also gave a composite z-score [19] of 0.169 and a composite z-score [20] of 0.393.
